Holding throughout (assay): NCI-60 one-dose screen, 48 h (100 = growth as untreated, 0 = no growth, -100 = all killed)
Common to all, as to details: 10 µM unless noted

Test [1] relates to HCT-15 colon.
Test [2] concerns HT29 colon.
The test system of test [3] is SNB-75 CNS.
The subject of test [4] is SNB-19 CNS.
The test system of test [5] is U251 CNS.
In test [6] the test system is PC-3 prostate.
In test [7] the test system is UACC-62 melanoma.
The test system of test [8] is LOX IMVI melanoma.
The test system of test [9] is SK-MEL-28 melanoma.
Test [10] has as its system SK-MEL-2 melanoma.
Test [11] has as its system EKVX NSCLC.
The test system of test [12] is SN12C renal.
For test [13], the system named is UO-31 renal.
Test [14] deals with TK-10 renal.
The subject of test [15] is ACHN renal.
The subject of test [16] is CAKI-1 renal.
For test [17], the system named is A498 renal.
The test system of test [18] is CCRF-CEM leukemia.
Test [19] concerns MOLT-4 leukemia.
The test system of test [20] is SK-MEL-5 melanoma.

Compounds without any hit were thinned out: in the full panel of roughly 83,000, 20% have a hit.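 Compound tested at a single concentration for 48 hours in 96-well plates; a percent growth value below 10 was scored as active.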 Unmarked numbers belong to inactive results. Calls of active or inactive are those of the source.

As to `O=C1c2cccnc2C(=O)c2c1c(C(=O)OCCCN1CCCCC1)c1ccccn21`, the growth in test [1] was -55.5% (active); in test [2], -24.2% (active); in [3], -88.7% (active); in test [4], -38.2% (active); in test [5], -31% (active); in test [6], -18.2% (active). Also, the growth is -51.2% (active) in [7]; -67.2% (active) in test [8]; -20.3% (active) in [9]; -47.3% (active) in test [10]; -15.6% (active) in [11]; -57.6% (active) in test [12]. The growth in test [13] was -19.5% (active); in test [14], -11.1% (active); in test [15] it was -55.2% (active); in test [16] it was -24% (active); in [17] it was 11.1%; in test [18] it was -17% (active). In test [19], the growth was -7.64% (active).

Take `CCOC(=O)c1c2c(n3ccccc13)C(=O)c1ncccc1C2=O`: the growth in [1] was 22.4%; in test [2], 47.6%; in test [3] it was 34.3%; in test [4], 16.5%; in test [5] it was 0.0106% (active); in [6], 19.9%. In addition, the growth in test [7] is -25.8% (active); in test [8], 0.56% (active); in [9], 28.9%; in [10] it was 65.6%; in test [11], 40.4%; in test [12], 10.3%. Further, the growth is 1.86% (active) in test [13]; 38.4% in [14]; 7.49% (active) in test [15]; 9.11% (active) in test [16]; 30.7% in test [17]; 32.1% in [18]. Moreover, in [19], the growth was 31.9%.

In the case of `CCOC(=O)c1c(C)nc2c(c1N)CC(=O)N2Cc1cc(OC)c(OC)c(OC)c1`, the growth in [1] was 28.5%; in [2] it was 8.37% (active); in test [3] it was 53.9%; in test [4] it was 66.1%; in [5], 38.3%; in test [6], 52.4%. Also, the growth in test [7] was 51%; in [8], 48.5%; in [9] it was 73.6%; in [10], 27%; in [11], 51.6%; in test [12], 74%. Moreover, the growth in test [13] is 62.2%; in test [14], 54.8%; in [15] it was 64.9%; in [16] it was 50.6%; in test [17], 35.8%; in test [18] it was 78.2%. In test [19], the growth was 52.1%.

Consider `CC[C@@H](c1ccc2cc(OC)ccc2c1)C(C)(C)C(=O)F`, for which the growth in test [1] is 104%; in [2], 118%; in test [3] it was 106%; in [4], 91.9%; in test [5] it was 98.8%; in test [6] it was 101%. Also, the growth in test [20] was 106%; in [7] it was 103%; in test [8], 91.4%; in test [9] it was 106%; in test [10], 94.8%; in test [11] it was 96.1%. The growth in test [13] was 97%; in test [14], 126%; in test [15], 104%; in [16], 76.8%; in test [17], 98.4%; in [18], 114%. Besides, the growth in [19] was 99.2%.

Take `CC(/C=C1\SC(=S)N(CC(=O)NC(Cc2c[nH]c3ccccc23)C(=O)O)C1=O)=C\c1ccccc1` (centres undefined): the growth in test [1] is 103%; in [2], 110%; in test [3], 87.2%; in test [4] it was 98.8%; in test [5], 105%; in [6], 97.6%. Further, the growth in [7] is 88.3%; in test [8] it was 92.9%; in test [9], 105%; in test [10] it was 110%; in test [11] it was 98.5%; in test [12], 95%. Further, the growth was 63.9% in test [13]; 122% in [14]; 96.5% in test [15]; 87% in test [16]; 107% in test [17]; 104% in [18]. In test [19], the growth is 104%.

`CCn1cc(C2=C(c3cn(C)c4ncccc34)C(=O)NC2=O)c2cccnc21`: the growth in [1] was 67.6%; in test [2], 72.4%; in [3] it was -10.8% (active); in test [4], 87.7%; in [5], 76.7%; in test [6], 66%. Besides, the growth was 70% in [7]; 66.5% in [8]; 90.7% in [9]; 84.8% in [10]; 54.6% in [11]; 68.5% in test [12]. Besides, the growth in test [13] was 50%; in test [14] it was 69.4%; in [15], 74.7%; in [16] it was 61.6%; in [17], -2.35% (active); in test [18], 65.8%. The growth in test [19] is 81.9%.

Values taken from PubChem BioAssay (NCI).
